Active and inactive are the calls of the source. How the source made its calls: active means hit-call score of the fitted dose curve at least 0.9, where 1 is the maximum; inactive means score below 0.9.
Tests used:
[1] = molecular target: Bile acid receptor (Homo sapiens) (UniProt Q96RI1); assay: ATG_IR1_CIS: Attagene CIS-FACTORIAL HepG2 Assay for human Nuclear Receptor Subfamily 1 Group H Member 4 (NR1H4), IR1 submotif (AID 2282946); details: IR1 reporter transcription, actives raise or lower the signal
Bile acid receptor (Homo sapiens), sequence (Q96RI1 whole entry, looked up): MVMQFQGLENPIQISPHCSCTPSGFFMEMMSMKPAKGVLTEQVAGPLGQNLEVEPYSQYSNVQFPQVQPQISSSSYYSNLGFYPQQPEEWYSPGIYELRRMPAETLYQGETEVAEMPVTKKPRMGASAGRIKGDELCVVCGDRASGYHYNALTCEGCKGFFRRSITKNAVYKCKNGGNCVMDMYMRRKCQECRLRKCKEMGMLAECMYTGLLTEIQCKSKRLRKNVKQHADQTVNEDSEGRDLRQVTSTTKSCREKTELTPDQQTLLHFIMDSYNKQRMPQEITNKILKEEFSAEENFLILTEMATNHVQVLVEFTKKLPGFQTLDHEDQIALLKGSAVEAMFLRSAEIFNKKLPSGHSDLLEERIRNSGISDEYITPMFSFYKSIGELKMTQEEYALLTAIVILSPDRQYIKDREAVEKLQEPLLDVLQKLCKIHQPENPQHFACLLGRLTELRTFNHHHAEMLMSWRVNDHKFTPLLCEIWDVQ
Outline: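 HepG2 cells transiently transfected with multiple cis-promoter-driven reporter units to measure endogenous transcription factor activity; 24 h exposure. Reporter mRNA read by RT-PCR, FAM labelling, HpaI digestion and capillary electrophoresis. Bidirectional fit versus DMSO.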

[2] = ATG_GRE_CIS: Attagene CIS-FACTORIAL HepG2 Assay for human Glucocorticoid Response Elements (GRE) (AID 2282947); details: HepG2 GRE cis-reporter, Attagene multiplex mRNA; actives raise or lower the signal
Outline: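 Endogenous transcription factor activity is read through cis-element reporter constructs transiently transfected into HepG2 cells. After 24 h treatment, labelled RT-PCR products are resolved by capillary electrophoresis; DMSO sets baseline for bidirectional curve fitting.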

[3] = ATG_ISRE_CIS: Attagene CIS-FACTORIAL HepG2 Assay for human Interferon Regulatory Factor 1 (IRF1) binding to an Interferon-Stimulated Response Element (ISRE) (AID 2282948); details: HepG2 ISRE cis-reporter (Attagene), mRNA transcription readout; actives raise or lower the signal
Outline: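 Quantitation relies on labelled RT-PCR fragments separated by capillary electrophoresis. Human HepG2 cells bearing cis-promoter reporter constructs were treated 24 h; DMSO served as baseline for bidirectional fitting.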

[4] = ATG_M_32_CIS: Attagene CIS-FACTORIAL HepG2 Assay for M32 Transcription Factor (Internal Marker) (AID 2282949); details: HepG2 Attagene cis-factorial M32 reporter, mRNA; actives raise or lower the signal;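 further: background control marker of the multiplexed CIS panel rather than a real target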
Outline: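 Internal background marker read-out: RT-PCR/capillary electrophoresis fluorescence of reporter transcripts from transiently transfected HepG2 cells after 24 h chemical exposure. Activity fitted bidirectionally relative to DMSO negative control.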

[5] = ATG_M_06_CIS: Attagene CIS-FACTORIAL HepG2 Assay for M06 Transcription Factor (Internal Marker) (AID 2282950); details: HepG2 Attagene CIS-FACTORIAL M06 internal marker reporter; actives raise or lower the signal
Outline: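 HepG2 cells transiently transfected with cis-regulated multiple reporter transcription units were exposed to chemical for 24 h; reporter mRNA was quantified by RT-PCR, 6-FAM primer labelling, HpaI digestion and capillary electrophoresis, fitted bidirectionally against DMSO.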

[6] = molecular target: Hypoxia-inducible factor 1-alpha (Homo sapiens) (UniProt Q16665); assay: ATG_HIF1a_CIS: Attagene CIS-FACTORIAL HepG2 Assay for human Hypoxia Inducible Factor 1 (HIF1A) (AID 2282951); details: HepG2 Attagene cis-factorial HIF1a reporter transcription; actives raise or lower the signal
Hypoxia-inducible factor 1-alpha (Homo sapiens), sequence (Q16665 whole entry, looked up): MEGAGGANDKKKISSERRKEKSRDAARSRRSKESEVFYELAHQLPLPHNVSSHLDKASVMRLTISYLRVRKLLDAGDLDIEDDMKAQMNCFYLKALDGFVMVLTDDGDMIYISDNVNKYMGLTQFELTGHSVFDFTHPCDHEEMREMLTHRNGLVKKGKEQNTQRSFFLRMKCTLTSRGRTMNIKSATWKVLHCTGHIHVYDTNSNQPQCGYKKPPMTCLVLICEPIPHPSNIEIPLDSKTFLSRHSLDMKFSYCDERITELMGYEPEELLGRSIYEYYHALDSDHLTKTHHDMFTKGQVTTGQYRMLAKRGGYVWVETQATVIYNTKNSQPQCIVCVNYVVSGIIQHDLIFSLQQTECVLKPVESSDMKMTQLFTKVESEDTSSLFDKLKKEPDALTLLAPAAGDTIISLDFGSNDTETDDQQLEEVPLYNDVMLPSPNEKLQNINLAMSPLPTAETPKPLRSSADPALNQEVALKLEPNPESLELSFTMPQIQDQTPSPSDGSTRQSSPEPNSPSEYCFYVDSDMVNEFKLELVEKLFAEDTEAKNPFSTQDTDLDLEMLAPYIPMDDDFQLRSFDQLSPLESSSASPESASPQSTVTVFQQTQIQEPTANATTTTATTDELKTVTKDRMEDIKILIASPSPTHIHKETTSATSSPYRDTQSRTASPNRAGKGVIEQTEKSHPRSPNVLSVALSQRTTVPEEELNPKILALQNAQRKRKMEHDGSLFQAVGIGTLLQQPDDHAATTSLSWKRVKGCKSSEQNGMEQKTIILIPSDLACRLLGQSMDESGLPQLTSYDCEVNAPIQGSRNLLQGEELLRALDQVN
Outline: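 Activity is fitted in both directions relative to DMSO. Reporter transcripts are read by RT-PCR, fluorescent primer extension and capillary electrophoresis after 24 h chemical treatment. The cells are HepG2 carrying transiently transfected cis-element-driven reporter units responding to endogenous factors.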

[7] = molecular target: Hepatocyte nuclear factor 6 (Homo sapiens) (UniProt Q9UBC0); assay: ATG_HNF6_CIS: Attagene CIS-FACTORIAL HepG2 Assay for human Hepatocyte Nuclear Factor 6 (HNF6) (AID 2282952); details: HepG2 Attagene cis-factorial HNF6 reporter transcription; actives raise or lower the signal
Hepatocyte nuclear factor 6 (Homo sapiens), sequence (Q9UBC0 whole entry, looked up): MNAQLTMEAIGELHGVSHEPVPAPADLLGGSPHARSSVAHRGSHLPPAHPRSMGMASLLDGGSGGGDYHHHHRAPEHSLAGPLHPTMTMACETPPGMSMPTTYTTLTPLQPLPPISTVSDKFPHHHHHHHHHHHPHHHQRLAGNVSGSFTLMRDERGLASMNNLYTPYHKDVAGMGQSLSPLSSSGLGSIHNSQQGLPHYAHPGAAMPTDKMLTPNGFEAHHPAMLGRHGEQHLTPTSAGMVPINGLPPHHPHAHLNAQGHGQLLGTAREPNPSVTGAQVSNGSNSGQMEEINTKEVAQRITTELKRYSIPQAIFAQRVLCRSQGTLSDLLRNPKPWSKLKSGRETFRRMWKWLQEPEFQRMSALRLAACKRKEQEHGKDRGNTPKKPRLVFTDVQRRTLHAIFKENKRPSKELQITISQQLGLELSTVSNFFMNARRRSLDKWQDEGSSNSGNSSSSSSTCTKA
Outline: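 Multiplexed mRNA reporter assay in transfected HepG2; 24 h dosing; RT-PCR plus capillary electrophoresis fluorescence; DMSO-referenced bidirectional curve fitting.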

[8] = molecular target: Heat shock factor protein 1 (Homo sapiens) (UniProt Q00613); assay: ATG_HSE_CIS: Attagene CIS-FACTORIAL HepG2 Assay for human Heat Shock Transcription Factor 1 (HSE) (AID 2282953); details: HepG2 HSE cis-reporter, Attagene RNA transcription; actives raise or lower the signal
Heat shock factor protein 1 (Homo sapiens), sequence (Q00613 whole entry, looked up): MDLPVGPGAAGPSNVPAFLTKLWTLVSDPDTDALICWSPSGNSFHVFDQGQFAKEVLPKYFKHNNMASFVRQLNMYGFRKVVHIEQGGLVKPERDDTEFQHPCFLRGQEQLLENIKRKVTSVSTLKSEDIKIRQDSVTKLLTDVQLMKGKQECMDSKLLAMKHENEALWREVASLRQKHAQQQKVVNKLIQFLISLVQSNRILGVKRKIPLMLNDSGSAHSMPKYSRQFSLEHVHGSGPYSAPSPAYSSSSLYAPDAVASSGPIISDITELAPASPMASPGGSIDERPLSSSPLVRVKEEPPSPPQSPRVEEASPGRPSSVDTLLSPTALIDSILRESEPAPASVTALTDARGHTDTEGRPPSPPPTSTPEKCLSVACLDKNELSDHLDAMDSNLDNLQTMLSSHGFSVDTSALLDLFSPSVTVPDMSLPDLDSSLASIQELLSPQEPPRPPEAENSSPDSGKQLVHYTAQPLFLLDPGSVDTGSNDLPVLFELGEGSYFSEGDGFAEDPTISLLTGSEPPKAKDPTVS
Outline: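 HepG2 cells transiently transfected with multiple reporter transcription units under cis-regulatory promoter control, measuring endogenous transcription factor activity. After 24 h chemical exposure, reporter mRNA quantified by RT-PCR, fluorescent labelling, HpaI digestion and capillary electrophoresis; bidirectional fit versus DMSO.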

[9] = ATG_MRE_CIS: Attagene CIS-FACTORIAL HepG2 Assay for human Metal Responsive Element (MRE) (AID 2282954); details: HepG2 MRE cis-reporter transcription, Attagene multiplex; actives raise or lower the signal
Outline: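 Fluorescent reporter fragments separated by capillary electrophoresis give mRNA induction for the MRE unit after 24 h treatment of transfected HepG2 cells. Endogenous transcription-factor activity is read; DMSO serves as negative control and baseline.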

[10] = ATG_PBREM_CIS: Attagene CIS-FACTORIAL HepG2 Assay for human Phenobarbital-responsive Enhancer Module (PBREM) (AID 2282955); details: HepG2 PBREM cis-reporter, Attagene multiplexed transcription; actives raise or lower the signal
Outline: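 Endogenous transcription factor activity was read from reporter transcripts in transiently transfected human HepG2 liver cells after 24 h dosing. RT-PCR products were fluorescently labelled, HpaI-cut and sized by capillary electrophoresis; activity fitted bidirectionally against DMSO baseline.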

[11] = molecular target: Paired box protein Pax-6 (Homo sapiens) (UniProt P26367); assay: ATG_Pax6_CIS: Attagene CIS-FACTORIAL HepG2 Assay for human Paired Box 6 (PAX6) (AID 2282956); details: HepG2 CIS-FACTORIAL PAX6 reporter transcription, RNA readout; actives raise or lower the signal
Paired box protein Pax-6 (Homo sapiens), sequence (P26367 whole entry, looked up): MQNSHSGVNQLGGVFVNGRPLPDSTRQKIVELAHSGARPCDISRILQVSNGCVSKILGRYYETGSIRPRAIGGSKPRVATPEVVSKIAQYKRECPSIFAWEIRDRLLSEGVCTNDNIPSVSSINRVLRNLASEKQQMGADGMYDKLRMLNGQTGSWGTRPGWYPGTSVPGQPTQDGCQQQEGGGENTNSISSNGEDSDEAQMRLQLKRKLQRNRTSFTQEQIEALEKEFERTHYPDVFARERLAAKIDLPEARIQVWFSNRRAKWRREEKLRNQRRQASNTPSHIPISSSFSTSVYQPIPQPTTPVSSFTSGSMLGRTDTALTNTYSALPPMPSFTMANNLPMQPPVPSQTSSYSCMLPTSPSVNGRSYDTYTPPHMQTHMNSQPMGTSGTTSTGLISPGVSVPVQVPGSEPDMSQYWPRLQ
Outline: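 After twenty-four hours of chemical exposure, transfected HepG2 cells are harvested for RNA. Cis-promoter reporter transcripts are amplified, fluorescently labelled and sized by capillary electrophoresis, with gain and loss of signal scored against DMSO.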

[12] = ATG_PXRE_CIS: Attagene CIS-FACTORIAL HepG2 Assay for human Pregnane X Receptor Element (PXRE) (AID 2282957); details: HepG2 Attagene CIS-FACTORIAL PXRE reporter, mRNA; actives raise or lower the signal
Outline: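 Cells: HepG2, transiently transfected reporter units under cis promoter control. Exposure: 24 h. Detection: reporter mRNA via RT-PCR/CE fluorescence; bidirectional fitting, DMSO-referenced.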

[13] = ATG_PPRE_CIS: Attagene CIS-FACTORIAL HepG2 Assay for human Peroxisome Proliferator-activated Response Element (PPRE) (AID 2282958); details: HepG2 PPRE cis-element reporter, Attagene transcription factor profiling; actives raise or lower the signal
Outline: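 Endogenous PPRE-driven transcription is measured in HepG2 cells carrying transfected multi-reporter constructs. Reporter transcripts are quantified by RT-PCR, HpaI digestion and capillary electrophoresis 24 h after dosing. DMSO baseline, bidirectional fit.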

[14] = ATG_RORE_CIS: Attagene CIS-FACTORIAL HepG2 Assay for human RAR-related Orphan Receptor Element (RORE) (AID 2282959); details: HepG2 Attagene cis-factorial RORE reporter, mRNA; actives raise or lower the signal
Outline: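 RORE reporter transcripts reflecting endogenous factor activity were read after 24 h compound exposure of transfected HepG2 cells, using reverse transcription, PCR, fluorescent labelling and capillary electrophoresis sizing. Gain or loss fitted against DMSO.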

[15] = molecular target: Transcription factor Sp1 (Homo sapiens) (UniProt P08047); assay: ATG_Sp1_CIS: Attagene CIS-FACTORIAL HepG2 Assay for human Specificity Protein 1 (Sp1) (AID 2282961); details: HepG2 Sp1 cis-reporter transcription, actives raise or lower the signal
Transcription factor Sp1 (Homo sapiens), sequence (P08047 whole entry, looked up): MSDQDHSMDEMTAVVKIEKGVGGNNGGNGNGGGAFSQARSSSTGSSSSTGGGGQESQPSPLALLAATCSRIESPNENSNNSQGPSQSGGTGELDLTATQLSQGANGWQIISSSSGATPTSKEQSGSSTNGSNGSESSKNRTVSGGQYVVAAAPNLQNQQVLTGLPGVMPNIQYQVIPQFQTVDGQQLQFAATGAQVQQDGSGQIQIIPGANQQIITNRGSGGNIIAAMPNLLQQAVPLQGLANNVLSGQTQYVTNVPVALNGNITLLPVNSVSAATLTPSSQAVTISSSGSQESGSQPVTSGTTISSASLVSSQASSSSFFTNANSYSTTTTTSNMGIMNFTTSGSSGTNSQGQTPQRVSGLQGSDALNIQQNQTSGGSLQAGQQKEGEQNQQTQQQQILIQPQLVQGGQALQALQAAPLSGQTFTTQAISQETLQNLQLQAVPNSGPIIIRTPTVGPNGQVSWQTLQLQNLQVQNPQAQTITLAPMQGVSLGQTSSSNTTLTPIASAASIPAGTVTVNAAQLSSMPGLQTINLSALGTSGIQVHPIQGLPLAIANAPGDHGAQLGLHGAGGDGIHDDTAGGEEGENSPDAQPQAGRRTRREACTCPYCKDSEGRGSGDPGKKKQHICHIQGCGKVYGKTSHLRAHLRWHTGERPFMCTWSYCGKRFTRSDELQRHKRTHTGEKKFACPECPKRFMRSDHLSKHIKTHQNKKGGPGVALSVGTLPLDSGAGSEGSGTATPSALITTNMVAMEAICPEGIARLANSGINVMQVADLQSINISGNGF
Outline: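 Read-out is reporter transcript level, measured by RT-PCR and fluorescent capillary electrophoresis after 24 h chemical treatment. System: transiently transfected HepG2 cells reporting endogenous transcription factor activity; gain or loss fitted against DMSO baseline.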

[16] = molecular target: Signal transducer and activator of transcription 3 (Homo sapiens) (UniProt P40763); assay: ATG_STAT3_CIS: Attagene CIS-FACTORIAL HepG2 Assay for human Signal Transducer and Activator of Transcription 3 (STAT3) (AID 2282963); details: HepG2, Attagene cis-factorial STAT3 reporter transcription; actives raise or lower the signal
Signal transducer and activator of transcription 3 (Homo sapiens), sequence (P40763 whole entry, looked up): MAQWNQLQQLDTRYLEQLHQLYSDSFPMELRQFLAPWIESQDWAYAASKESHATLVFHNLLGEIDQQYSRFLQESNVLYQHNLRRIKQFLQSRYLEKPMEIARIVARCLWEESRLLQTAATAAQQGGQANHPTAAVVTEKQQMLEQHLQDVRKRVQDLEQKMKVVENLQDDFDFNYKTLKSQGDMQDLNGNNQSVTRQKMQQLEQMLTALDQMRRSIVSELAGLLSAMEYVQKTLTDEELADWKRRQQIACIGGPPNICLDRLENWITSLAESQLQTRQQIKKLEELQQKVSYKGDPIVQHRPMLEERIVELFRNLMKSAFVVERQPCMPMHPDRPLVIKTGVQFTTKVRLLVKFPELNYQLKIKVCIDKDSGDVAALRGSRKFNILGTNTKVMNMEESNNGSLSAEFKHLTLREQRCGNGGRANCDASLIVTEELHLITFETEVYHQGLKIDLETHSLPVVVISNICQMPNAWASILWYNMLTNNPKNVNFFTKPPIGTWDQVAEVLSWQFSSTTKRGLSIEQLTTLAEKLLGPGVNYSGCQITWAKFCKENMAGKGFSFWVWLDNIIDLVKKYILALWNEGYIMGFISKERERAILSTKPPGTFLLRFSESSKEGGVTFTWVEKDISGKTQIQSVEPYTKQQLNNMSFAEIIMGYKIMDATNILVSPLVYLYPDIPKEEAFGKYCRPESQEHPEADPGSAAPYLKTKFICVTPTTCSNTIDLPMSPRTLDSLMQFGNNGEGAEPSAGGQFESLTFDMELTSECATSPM
Outline: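 Values derive from bidirectional fits relative to DMSO of reporter mRNA levels, measured by RT-PCR with capillary electrophoresis, in HepG2 cells carrying transiently transfected cis-regulated reporter units and exposed 24 h.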

[17] = ATG_TA_CIS: Attagene CIS-FACTORIAL HepG2 Assay for human TA Basal Promoter (AID 2282964); details: HepG2 Attagene CIS-factorial TA basal promoter reporter; actives raise or lower the signal
Outline: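 HepG2 cells transiently transfected with multiplexed cis-promoter reporter units, dosed 24 h. Reporter mRNA measured by RT-PCR, 6-FAM labelling, HpaI digestion and capillary electrophoresis; bidirectional fit versus DMSO baseline, serving as background control.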

[18] = ATG_TCF_b_cat_CIS: Attagene CIS-FACTORIAL HepG2 Assay for human T-Cell-Factor with beta-catenin (TCF/b-cat) (AID 2282965); details: HepG2 TCF/beta-catenin cis-reporter transcription, actives raise or lower the signal
Outline: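 HepG2 cells transiently transfected with cis-promoter-driven multiplexed reporter units; reporter mRNA measured 24 h after dosing by RT-PCR, FAM labelling, HpaI digestion and capillary electrophoresis. Bidirectional fitting relative to DMSO baseline.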

[19] = ATG_SREBP_CIS: Attagene CIS-FACTORIAL HepG2 Assay for human Sterol Regulatory Element Binding (SREBP) (AID 2282962); details: HepG2 Attagene cis-factorial SREBP reporter, mRNA; actives raise or lower the signal
Outline: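 Twenty-four hours after chemical dosing of transfected HepG2 cultures, reporter RNA was converted to cDNA, amplified, end-labelled with 6-FAM and resolved by capillary electrophoresis. Responses were fitted relative to DMSO.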

[20] = ATG_Sox_CIS: Attagene CIS-FACTORIAL HepG2 Assay for human SRY-box transcription factor (SOX) (AID 2282960); details: HepG2 Attagene cis-factorial SOX reporter, mRNA; actives raise or lower the signal
Outline: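 Reporter transcripts, measured by RT-PCR and capillary electrophoresis of labelled fragments, report endogenous SOX transcription factor activity. Transiently transfected human HepG2 cells receive chemical for 24 h; changes in either direction are fitted relative to DMSO.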

Measured: AC50

CCCCSP(=O)(SCCCC)SCCCC
active: [2] 50 µM | [3] 58.6 µM | [4] 77.9 µM | [9] 23.4 µM | [10] 50 µM | [12] 12.9 µM | [13] 11.7 µM | [15] 50 µM | [16] 50 µM | [17] 80.2 µM
inactive: [1] | [5] | [6] | [7] | [8] | [11] | [14] | [18]

CC(C)N(C(=O)SCC(Cl)=C(Cl)Cl)C(C)C
active: [1] 19.9 µM | [9] 29.1 µM | [12] 3.05 µM | [19] 29.1 µM
not listed: [13] | [20]
inactive: all other assays above

COc1cccc(C(=O)NN(C(=O)c2cc(C)cc(C)c2)C(C)(C)C)c1C
active: [10] 3.46 µM | [12] 0.526 µM
not listed: [2] | [14]
inactive: all other assays above

CCCCOC(=O)c1ccccc1C(=O)O
not listed: [2] | [14] | [20]
inactive: all other assays above

Cc1ccn2nc(S(=O)(=O)Nc3c(F)cccc3F)nc2n1
active: [12] 9.86 µM
not listed: [2] | [14] | [19]
inactive: all other assays above

CNC(=O)Oc1cccc2c1OC(C)(C)O2
active: [9] 67.7 µM | [12] 40.2 µM | [13] 50 µM | [15] 50 µM
not listed: [14] | [19] | [20]
inactive: all other assays above

Nc1c(Cl)cc([N+](=O)[O-])cc1Cl
active: [2] 86.3 µM | [9] 64.6 µM | [12] 44.2 µM | [13] 34.4 µM | [16] 75.9 µM
not listed: [14] | [19]
inactive: all other assays above

— PubChem BioAssay (EPA / NIEHS)
